# High-throughput results: PubChem BioAssay, National Center for Advancing Translational Sciences (NCATS)
# Most compounds without a hit are left out; they make up all but 0.74% or so of the library.
# RECQ1 inh-1 = qHTS Assay for Inhibitors of RecQ-Like Dna Helicase 1 (RECQ1). ATP-dependent DNA helicase Q1 (Homo sapiens), P46063. Potency, µM (doses to about 57.3 µM), for inactives: at the highest dose activity, negative = inhibition, most hits filed as inhibitors. RECQ1 DNA unwinding, red fluorescence kinetic read. 240,000 tested, 0.54% active;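 further: plate controls were vehicle for no effect and no enzyme for full effect; nearly all actives have a fitted effect of over 30% in size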
# Target sequence (P46063 whole entry, looked up): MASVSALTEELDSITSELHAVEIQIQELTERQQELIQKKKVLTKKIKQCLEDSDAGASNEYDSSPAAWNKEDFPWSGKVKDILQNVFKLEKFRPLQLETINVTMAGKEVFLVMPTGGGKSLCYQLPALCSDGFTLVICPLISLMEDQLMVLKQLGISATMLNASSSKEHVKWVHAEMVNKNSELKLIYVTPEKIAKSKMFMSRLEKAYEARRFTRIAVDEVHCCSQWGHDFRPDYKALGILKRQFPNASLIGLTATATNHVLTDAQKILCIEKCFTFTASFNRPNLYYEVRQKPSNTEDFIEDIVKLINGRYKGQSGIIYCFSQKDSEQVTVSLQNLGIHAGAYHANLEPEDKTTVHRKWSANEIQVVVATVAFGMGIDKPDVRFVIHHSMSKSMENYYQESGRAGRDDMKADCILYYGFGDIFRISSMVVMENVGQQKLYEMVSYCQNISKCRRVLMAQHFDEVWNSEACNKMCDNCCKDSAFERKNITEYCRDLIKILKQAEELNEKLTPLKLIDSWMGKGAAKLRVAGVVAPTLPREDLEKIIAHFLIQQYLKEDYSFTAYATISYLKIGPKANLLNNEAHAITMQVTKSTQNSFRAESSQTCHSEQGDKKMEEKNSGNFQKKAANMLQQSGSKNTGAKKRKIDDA
#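 50 nM RECQ1T1 preincubated 15 min with compound in Tris pH 8.0 buffer with MgCl2, DTT, Tween-20 and 2.5 ug/ml poly(dI-dC); started with 200 nM TAMRA/BHQ-2 forked duplex and 2 mM ATP. Unwinding read as fluorescence (525/598 nm), two reads 2 h apart.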
# FEN1 inh = qHTS Assay for the Inhibitors of Human Flap endonuclease 1 (FEN1). AID 588795, 2011. Potency, µM (top dose mostly 114 µM), without a hit: top-dose activity change, negative = inhibition, usual class: inhibitors. P39748. 390,000 tested, 0.35% active. Recombinant FEN1 flap cleavage, fluorescence, 15 min; further: nearly all actives have a fitted effect of over 65% in size
#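 In this screen, 50 nM flap DNA substrate was added to 10 nM FEN1 pretreated with compound for 15 min at room temperature; cleavage was followed with reads at 0 and 15 min, and Hill fitting gave concentration–response parameters.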
# PGK inhibitor = qHTS Assay to Find Inhibitors of Phosphoglycerate Kinase. PGK/GAPDH coupled, Kinase-Glo luminescence, 60 min. 380,000 tested, 0.043% active. Phosphoglycerate kinase, glycosomal (Trypanosoma brucei brucei), P07378. Potency, µM (highest dose often 57.5 µM), for inactives: top-dose activity change, negative = inhibition, hits mostly inhibitors; further: nearly all actives have a fitted effect of over 60% in size
#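 Luminescent ATP detection (Kinase-Glo Plus) follows a 60-minute room-temperature incubation, with wells lacking PGK as controls. Buffer: 100 mM TEA (pH 7.6), 5 mM MgCl2, 0.01% Tween-20. Coupling enzyme GAPDH (100 nM final) supplies unstable 1,3-BPG in-well.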
# APEX1 inh = qHTS Assay for Inhibitors of the Human Apurinic/apyrimidinic Endonuclease 1 (APE1) | Potency, µM (top dose mostly 65.8 µM), for the others: at the top dose activity change, negative = inhibition, most hits filed as inhibitors | recombinant APE1, TAMRA/BHQ-2 abasic DNA cleavage fluorescence | 350,000 tested, 0.35% active | DNA repair nuclease/redox regulator APEX1 (Homo sapiens), P27695;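 further: plate controls were vehicle for no effect and reference inhibitor for full effect; nearly all actives have a fitted effect of over 55% in size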
#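 Compound pre-exposure to 0.75 nM APE1, 15 min at ambient temperature. Reaction initiated with 50 nM TAMRA/BHQ-2 THF substrate, read immediately in kinetic mode, 525 nm excitation, 598 nm emission.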
# BLM inh = qHTS Assay for Inhibitors of Bloom's syndrome helicase (BLM); recombinant BLM DNA unwinding, fluorescence dequenching; Potency, µM (doses to about 56.1 µM), without a hit: top-dose activity change, negative = inhibition, most hits filed as inhibitors; 350,000 tested, 0.2% active; AID 2528, 2010;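 further: plate controls were vehicle for no effect and no enzyme for full effect; nearly all actives have a fitted effect of over 35% in size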
# RECQ1 inh conf = Confirmation qHTS Assay for Inhibitors of RecQ-Like Dna Helicase 1 (RECQ1). AID 2708, 2010. RECQ1 helicase DNA unwinding, fluorescence. shares compounds with RECQ1 inh-1. 610 tested, 28% active. Potency, µM (highest dose often 229 µM), without a hit: at the highest dose activity change, negative = inhibition, hits mostly inhibitors; further: nearly all actives have a fitted effect of over 45% in size
# ADP FP counter = Counterscreen for RECQ1 Inhibitors: ADP Fluorescence Polarization Displacement Assay; shares compounds with RECQ1 inh-1; ADP fluorescence polarization displacement counterscreen; Potency, µM (series often up to 228 µM), without a hit: at the top dose activity change, negative = inhibition, actives largely listed as inhibitors; 530 tested, 27% active; AID 2711, 2010; further: nearly all actives have a fitted effect of over 45% in size
# RECQ1 inh-2 = Confirmation qHTS Assay for Inhibitors of RecQ-Like Dna Helicase 1 (RECQ1) - Round 2 Cherry Picks. 1,100 tested, 15% active. AID 504841, 2011. recombinant RECQ1 DNA unwinding, red fluorescence. Potency, µM (titrated, usually from 119 µM), without a hit: at the top dose activity, negative = inhibition, usual class: inhibitors. shares compounds with RECQ1 inh-1; further: nearly all actives have a fitted effect of over 50% in size
# Numbers without * were called inactive; i = inactive; ? = inconclusive; . = not tested or not shown; + = active, no number; [ ] = remark or other dose. The call rests on the fitted dose curve; in most records, active means well fitted curve in the direction sought with a large enough effect; inconclusive means small, poorly fitted or top-dose-only effect, or another doubt; inactive means no such curve, though single readings can be large; an effect the other way counts as inactive or inconclusive. Unless noted, on the % scale 0 is the no-effect control and ±100 the full control effect; potency means the concentration at half of the fitted maximal effect.
SMILES,RECQ1 inh-1,FEN1 inh,PGK inhibitor,APEX1 inh,BLM inh,RECQ1 inh-2,others
O=C1CSC(=S)N1/N=C/c1ccc(O)c(O)c1O,2.24µM*,2.82µM*,?,0.355µM*,?,.,RECQ1 inh conf=?
O=C(COc1ccc2c(c1)CCC2)N1CCN(c2cccc(C(F)(F)F)c2)CC1,35.5µM*,-19.1%,-3.8%,?,-5.5%,-14.2%,
COc1ccc(-n2ncc3c(N4CCC(C)CC4)ncnc32)cc1,.,-0.5%,1.1%,-13.9%,-4.4%,.,
Clc1ccccc1-c1nnc2sc(C3COc4ccccc4O3)nn12 (stereo not given),4.47µM*,-7.9%,i,4.8%,-8.4%,-19.1%,RECQ1 inh conf=-12.9%[114 µM];ADP FP counter=?
Oc1c(Cl)cc(CN2CCCCC2)c2cccnc12,.,.,.,26.2%,0.0%,.,
N=C1SC(c2ccccc2)C(=O)N1c1ncc(Cc2ccccc2Cl)s1 (stereo not given),25.1µM*,1.1%,4.3%,-1.2%,-16.0%,?,
O=C1NC(=S)S/C1=C\C=C\c1ccc([N+](=O)[O-])o1,12.6µM*,31.6µM*,28.2µM*,2.82µM*,-14.4%,.,RECQ1 inh conf=?
C=CCN1C(=O)/C(=C2/C(=O)N(CC(=O)O)c3ccccc32)S/C1=N/c1nccs1,15.8µM*,.,.,12.6µM*,-9.4%,.,
Cc1ccc(/C=C/C(=O)c2cc(Br)ccc2OC(=O)c2ccco2)cc1,-6.5%,-14.8%,8.2%,-8.7%,-14.6%,.,
O=[N+]([O-])c1ccc(/C=N/N=C/c2ccc([N+](=O)[O-])o2)o1,-8.4%,-20.2%,-7.6%,?,-7.8%,.,
CSc1ccccc1NC(=O)c1noc2c1CCC2,?,?,?,35.5µM*,-3.8%,?,
O=C1Nc2ccccc2SC(c2ccccc2)C1O (stereo not given),31.6µM*,?,-20.7%,?,-7.6%,?,
CCCC(=O)NC(c1ccco1)c1cc(Cl)c2cccnc2c1O (stereo not given),4.4%,?,-0.2%,-1.9%,-5.0%,.,
CCc1nnc2sc(-c3ccc(NC(=O)c4ccco4)cc3)nn12,-14.6%,-8.6%,4.3%,-0.6%,-5.2%,.,
COc1cccc2c(N/N=C/c3ccccc3)cc(C)nc12,.,-20.4%,-10.2%,11.0%,-7.9%,.,
O=C(N/C=C/c1ccco1)NCc1ccccc1,?,?,-27.1%,?,-9.5%,-27.0%,
CC1/C=C/C=C/C=C/C=C/C=C/C=C/C=C/C(OC2OC(C)C(O)C(N)C2O)CC2O[C@@](O)(CC(O)CC(O)C(O)CCC(O)CC(O)CC(=O)OC(C)[C@H](C)C1O)CC(O)C2C(=O)O (stereo not given in full),20µM*,.,.,-27.3%,-5.4%,.,RECQ1 inh conf=?;ADP FP counter=55.9%
CCOc1ccc(/C=C/C(=O)c2cc(Br)ccc(=O)c2O)cc1,22.4µM*,44.7µM*,-10.5%,20.7%,-17.2%,?,
O=C(O)c1cc(S(=O)(=O)Nc2ccc3cn[nH]c3c2)ccc1O,.,5.9%,-6.8%,-9.4%,.,.,
CCOC(=O)c1ccc2c(c1)nc(SCC(=O)c1cc3ccccc3o1)n2CC,?,-22.7%,-1.1%,-5.6%,-9.2%,?,
O=C(Nc1c(C(=O)N2CCCC2)cnn1-c1ccccc1)c1cccc(F)c1,-6.5%,6.1%,-5.1%,8.3%,2.6%,.,
CCN(CC)c1nc(C)nc2c1sc(=S)n2C,-0.8%,-4.6%,-9.7%,3.5%,-1.3%,.,
CCOC(=O)c1[nH]c(C)c(C(=O)OCC(=O)NCc2ccc(OC)c(OC)c2)c1C,.,9.2%,6.9%,39.2%,.,.,
COc1ccccc1-n1c(SCC(=O)Nc2cccc3ccccc23)nc(O)cc1=O,?,3.1%,-1.9%,-6.2%,-17.9%,-11.8%,
Cc1ccc(C)c(-n2c(SCC(=O)NC(C(=O)O)C(C)C)nnc2-c2cccc(Cl)c2)c1 (stereo not given),-0.2%,5.7%,-5.4%,-2.4%,-0.6%,.,RECQ1 inh conf=12.9%;ADP FP counter=10.2%
SMILES,RECQ1 inh-1,FEN1 inh,PGK inhibitor,APEX1 inh,BLM inh,RECQ1 inh-2,others
O=C1c2cccc([N+](=O)[O-])c2C(=O)N1CCO,-3.4%,20.2%,i,10.5%,-7.7%,.,
COc1ccc(NC(=O)C2(N(C(=O)Cn3nnnc3N)c3ccc(OC)cc3)CCCCC2)cc1,.,2.5%,-6.6%,34.5%,-1.1%,.,
COc1ccc(NC(=O)CSc2nc(O)cc(=O)n2-c2ccccc2OC)cc1,?,-17.6%,-5.4%,-6.8%,-24.7%,-17.5%,
COc1ccc(-c2cc(-c3cccs3)nc3sc(C#N)c(N)c23)cc1,-9.5%,-8.3%,2.3%,3.5%,-26.2%,.,
CC(C)C[C@H](NC(=O)[C@H](Cc1c[nH]c2ccccc12)NC(=O)[C@H](CCCCN)NC(=O)CNC(=O)[C@H](CC(C)C)NC(=O)[C@H](CO)NC(=O)[C@@H](N)Cc1cnc[nH]1)C(=O)NCC(=O)N[C@@H](Cc1cnc[nH]1)C(=O)N1CCC[C@H]1C(=O)N[C@@H](CC(=O)O)C(=O)N[C@@H](CCCCN)C(=O)N[C@@H](Cc1ccccc1)C(=O)O,-5.1%,.,.,1.5%,0.2%,.,
CCCc1nc2ccccc2c(C(=O)OCC(=O)Nc2c(C)n(C)n(-c3ccccc3)c2=O)c1CC,-10.6%,7.6%,-0.8%,2.1%,1.4%,.,RECQ1 inh conf=11.8%;ADP FP counter=14.1%
Cc1ccc(C(=O)c2cc([N+](=O)[O-])ccc2N2CCCCC2)c(C)c1,1.58µM*,-10.3%,-4.0%,2.0%,-4.5%,-13.8%,
O=C1CCCC2=C1C(c1ccc(O)c(O)c1)c1c(ccc3ncccc13)N2 (stereo not given),11.2µM*,?,?,10µM*,-10.3%,?,RECQ1 inh conf=?;ADP FP counter=?
COC(=O)COc1ccc(C2Nc3c(Cl)ccc(C(=O)O)c3C3C=CCC32)cc1 (stereo not given),28.2µM*,?,-10.2%,?,-6.4%,?,
Cc1nc2c(ccc3nc(NC(=O)C(c4ccccc4)c4ccccc4)sc32)s1,25.1µM*,10.0%,-4.0%,?,-10.0%,-22.4%,
CCCCNC(=O)c1ccc(Cn2c(=S)[nH]c3c([nH]c4ccc(OC)cc43)c2=O)cc1,-4.5%,-16.4%,-11.9%,-0.4%,-0.4%,.,
Cc1ccccc1C(=O)Nc1cccc(C(=O)Nc2ccccc2C(=O)O)c1,.,-1.5%,-1.8%,23.8%,-3.7%,.,
